Active and inactive are the calls of the source. Rule for the calls: active = hit-call score of the fitted dose curve at least 0.9, where 1 is the maximum; inactive = score below 0.9.

A short description of the first test: CCTE_Shafer_MEA_acute_burst_percentage_std: CCTE's Neural Acute Assay for Standard Deviation of Burst Percentage, Shafer Lab (AID 2284018).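 Note: fitted in the negative direction so actives lower burst percentage SD.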 An outline of the steps: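 Rat primary cortical neurons on 48-well MEAs, DIV 13 or 15, 37 C. 40-min baseline then 40-min recording with compound (0.03-40 uM); well-level SD of per-electrode burst spike percentage, expressed as percent change from baseline.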
As for `O=C(O)CN(CC(=O)O)CC(=O)O`, the outcome was inactive.

As to `c1ccc2occc2c1`, the molecule was called inactive.

Turning to `CC(C)COC(=O)CCCCC(=O)OCC(C)C`, the molecule was classed as inactive.

Turning to `CC(C)NCC(O)c1ccc(O)c(O)c1` (stereo unspecified), the call was inactive.

With `COC(=O)[C@H]1[C@H]2C[C@@H]3c4[nH]c5cc(OC)ccc5c4CCN3C[C@H]2C[C@@H](OC(=O)c2cc(OC)c(OC)c(OC)c2)[C@@H]1OC`, the result was inactive.

`C/C=C/c1ccc(OC)cc1`: the molecule was classed as inactive.

As for `Cc1cc(Cc2ccc(N)c(C)c2)ccc1N`, the molecule was called inactive.

Regarding `COc1ccc(OC(F)(F)F)cc1CN[C@H]1CCCN[C@H]1c1ccccc1`, the AC50 – broadly, the concentration at which the activity in the assay is half-maximal – is 4.15 µM (active).

For the molecule `CC(N)=O`, the molecule was called inactive.

Turning to `Cc1ccc(C(C)(C)C)c(O)c1`, the molecule was classed as inactive.

For `O=C(N[C@@H](c1ccccc1)[C@@H]1CCCCN1)c1cccc(C(F)(F)F)c1Cl`, the molecule was classed as inactive.

A short description of a further test: CCTE_Shafer_MEA_acute_per_network_burst_spike_number_mean: CCTE's Neural Acute Assay for Average Number of Spikes in a Network Burst, Shafer Lab (AID 2284019).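 For AC50: curve fitted for loss of signal so actives reduce spikes per network burst.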 An outline of the steps:
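Rat cortical cultures, DIV 13/15; spike threshold 8x rms noise, 300-5000 Hz band-pass, 12.5 kHz sampling; wells need >/= 10 active electrodes. Compound 0.03-40 uM, 40 min, 37 C; % change vs own baseline, DMSO negative control.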
Turning to `Nc1nc(=S)c2[nH]cnc2[nH]1`, the AC50 is 17.1 µM (active).

Consider `CCc1cc(C2=C(C(=O)O)N(c3ccccc3C(F)(F)F)S(=O)(=O)c3ccccc32)cc2c1OCO2`, for which the molecule was called inactive.

As to `Cc1ccc(-c2cc(C(F)(F)F)nn2-c2ccc(S(N)(=O)=O)cc2)cc1`, the result was inactive.

On to `OCC(CO)n1cnc(-c2ccc(F)cc2)c1-c1ccnc(Oc2ccccc2)n1`, for which the call was inactive.

In the case of `CN(C)C(=O)NC1(c2ccccc2)CCN(CCC[C@]2(c3ccc(Cl)c(Cl)c3)CCCN(C(=O)c3ccccc3)C2)CC1`, the outcome was inactive.

Turning to `CN(C)C(=O)NC1(c2ccccc2)CCN(CC[C@@]2(c3ccc(F)c(F)c3)CN(C(=O)c3ccccc3)CCO2)CC1`, the molecule was called inactive.

In the case of `CCN(CC)CCOc1ccc(C(=C(Cl)c2ccccc2)c2ccccc2)cc1`, the call was inactive.

For `Cc1c(C)c2c(c(C)c1O)CCC(C)(COc1ccc(CC3SC(=O)NC3=O)cc1)O2` (stereo unspecified), the AC50 is 3.02 µM (active).

For `CN(C)CCCN1c2ccccc2Sc2ccc(Cl)cc21`, the molecule was classed as inactive.

On to `CCCCC(CC)COP(=O)(OCC(CC)CCCC)OCC(CC)CCCC` (stereo unspecified), for which the molecule was called inactive.

`Cc1cc(SC2=C(O)C[C@@](CCc3ccc(N)cc3)(C(C)C)OC2=O)c(C(C)(C)C)cc1CO`: the call was inactive.

`CSc1ccc(Oc2ccc(S(N)(=O)=O)cc2CN(C)C)cc1C`: the molecule was classed as inactive.

Turning to `CCCC(=O)O`, the call was inactive.

In the case of `CC1=C(C)S(=O)(=O)CCS1(=O)=O`, the molecule was called inactive.

As for `O=C1OC(c2ccc(O)cc2)(c2ccc(O)cc2)c2ccccc21`, the call was inactive.

On to `NC(=Nc1ccccc1)Nc1ccccc1`, for which the molecule was called inactive.

In the case of `Oc1ccc(O)cc1`, the result was inactive.

Turning to `O=C(O)CN(CC(=O)O)CC(=O)O`, the result was inactive.

With `c1ccc2occc2c1`, the outcome was inactive.

As to `CC(C)COC(=O)CCCCC(=O)OCC(C)C`, the molecule was classed as inactive.

Take `CC(C)NCC(O)c1ccc(O)c(O)c1` (stereo unspecified): the result was inactive.

Take `COC(=O)[C@H]1[C@H]2C[C@@H]3c4[nH]c5cc(OC)ccc5c4CCN3C[C@H]2C[C@@H](OC(=O)c2cc(OC)c(OC)c(OC)c2)[C@@H]1OC`: the half-maximal activity concentration (AC50) was 0.808 µM (active).

For `C/C=C/c1ccc(OC)cc1`, the result was inactive.

For the molecule `Cc1cc(Cc2ccc(N)c(C)c2)ccc1N`, the call was inactive.

Consider `COc1ccc(OC(F)(F)F)cc1CN[C@H]1CCCN[C@H]1c1ccccc1`, for which the AC50 is 2.07 µM (active).

`CC(N)=O`: the outcome was inactive.

In the case of `Cc1ccc(C(C)(C)C)c(O)c1`, the result was inactive.

`O=C(N[C@@H](c1ccccc1)[C@@H]1CCCCN1)c1cccc(C(F)(F)F)c1Cl`: the molecule was classed as inactive.

A short description of the next test: CCTE_Shafer_MEA_acute_per_network_burst_spike_number_std: CCTE's Neural Acute Assay for Standard Deviation of Number of Spikes in a Network Burst, Shafer Lab (AID 2284020).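 Note: fitted for decrease in spike-number SD versus DMSO so actives lower it.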 An outline of the steps:
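Rat cortical cultures, DIV 13/15, 37 C; 20-min stabilisation, 40-min baseline, compound 0.03-40 uM, 40-min re-record. Spikes detected at 8x rms noise (300-5000 Hz band-pass). Readout: % change from baseline in per-burst spike-number SD.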
Take `Nc1nc(=S)c2[nH]cnc2[nH]1`: the molecule was classed as inactive.

In the case of `Cc1ccc(-c2cc(C(F)(F)F)nn2-c2ccc(S(N)(=O)=O)cc2)cc1`, the call was inactive.

As for `OCC(CO)n1cnc(-c2ccc(F)cc2)c1-c1ccnc(Oc2ccccc2)n1`, the call was inactive.

On to `CN(C)C(=O)NC1(c2ccccc2)CCN(CCC[C@]2(c3ccc(Cl)c(Cl)c3)CCCN(C(=O)c3ccccc3)C2)CC1`, for which the AC50 is 7.62 µM (active).

For the molecule `CN(C)C(=O)NC1(c2ccccc2)CCN(CC[C@@]2(c3ccc(F)c(F)c3)CN(C(=O)c3ccccc3)CCO2)CC1`, the result was inactive.

As to `CCN(CC)CCOc1ccc(C(=C(Cl)c2ccccc2)c2ccccc2)cc1`, the result was inactive.

On to `Cc1c(C)c2c(c(C)c1O)CCC(C)(COc1ccc(CC3SC(=O)NC3=O)cc1)O2` (stereo unspecified), for which the AC50 was 0.517 µM (active).

In the case of `CN(C)CCCN1c2ccccc2Sc2ccc(Cl)cc21`, the outcome was inactive.

Take `CCCCC(CC)COP(=O)(OCC(CC)CCCC)OCC(CC)CCCC` (stereo unspecified): the result was inactive.

In the case of `Cc1cc(SC2=C(O)C[C@@](CCc3ccc(N)cc3)(C(C)C)OC2=O)c(C(C)(C)C)cc1CO`, the result was inactive.

For `CSc1ccc(Oc2ccc(S(N)(=O)=O)cc2CN(C)C)cc1C`, the call was inactive.

In the case of `CCCC(=O)O`, the result was inactive.

As to `CC1=C(C)S(=O)(=O)CCS1(=O)=O`, the result was inactive.

Regarding `O=C1OC(c2ccc(O)cc2)(c2ccc(O)cc2)c2ccccc21`, the AC50 was 20 µM (active).

On to `NC(=Nc1ccccc1)Nc1ccccc1`, for which the outcome was inactive.

Consider `Oc1ccc(O)cc1`, for which the molecule was called inactive.

For the molecule `O=C(O)CN(CC(=O)O)CC(=O)O`, the call was inactive.

Take `c1ccc2occc2c1`: the call was inactive.

With `CC(C)COC(=O)CCCCC(=O)OCC(C)C`, the call was inactive.

For the molecule `CC(C)NCC(O)c1ccc(O)c(O)c1` (stereo unspecified), the molecule was classed as inactive.

Turning to `COC(=O)[C@H]1[C@H]2C[C@@H]3c4[nH]c5cc(OC)ccc5c4CCN3C[C@H]2C[C@@H](OC(=O)c2cc(OC)c(OC)c(OC)c2)[C@@H]1OC`, the half-maximal activity concentration (AC50) was 20 µM (active).

`C/C=C/c1ccc(OC)cc1`: the molecule was called inactive.

In the case of `Cc1cc(Cc2ccc(N)c(C)c2)ccc1N`, the concentration at half-maximal activity (AC50) was 20 µM (active).

For the molecule `COc1ccc(OC(F)(F)F)cc1CN[C@H]1CCCN[C@H]1c1ccccc1`, the half-maximal activity concentration (AC50) is 2.75 µM (active).

In the case of `CC(N)=O`, the molecule was classed as inactive.

Turning to `Cc1ccc(C(C)(C)C)c(O)c1`, the molecule was classed as inactive.

On to `O=C(N[C@@H](c1ccccc1)[C@@H]1CCCCN1)c1cccc(C(F)(F)F)c1Cl`, for which the concentration at half-maximal activity (AC50) was 5 µM (active).

(Values after PubChem BioAssay (EPA / NIEHS).)
